Consider 13 compounds from PubChem BioAssay (NCATS).

A short description of experiment [1]: S16 Schwann cell PMP22 intronic element beta-lactamase assay (AID 624044; calls by dose curve; note: nearly all actives have a fitted effect of over 15% in size). In outline: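 Beta-lactamase reporter under a PMP22 intronic regulatory element in stable S16 rat Schwann cells; 24 h compound exposure. 460 nm blue signal normalized between DMSO (0%) and potassium clavulanate, with 535 nm FRET tracking viability; curves classed by r2 and response.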

Another experiment deals with CP192. Description: qHTS profiling for inhibitors of Plasmodium falciparum proliferation (AID 504749). Note: nearly all actives have a fitted effect of over 60% in size. Note: potency is the fitted concentration of half-maximal effect. The following applies: P. falciparum in erythrocytes, SYBR Green DNA, 72 h; series mostly up to 12.8 µM. In outline:
(§1)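 SYBR Green fluorescence of parasite DNA, read after lysis and overnight dark incubation, measured growth over 72 h in erythrocyte culture at 0.3% parasitemia and 2.5% hematocrit. Data normalised to DMSO and 0.29 uM artemisinin, with plate-drift correction.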

The subject of a further experiment is CP247. The experiment is described as above. The settings on record: P. falciparum in erythrocytes, SYBR Green DNA, 72 h; series mostly up to 12.8 µM. The method in brief:
as §1

In the next experiment the test system is CP250. The description is as above. The settings on record: P. falciparum in erythrocytes, SYBR Green DNA, 72 h; series mostly up to 12.8 µM. In outline:
as §1

For a further experiment, the system named is CP305. Described as above. The settings on record: P. falciparum in erythrocytes, SYBR Green DNA, 72 h; series mostly up to 12.8 µM. The method in brief:
as §1

Another experiment has as its system CP325. Described as above. The settings on record: P. falciparum in erythrocytes, SYBR Green DNA, 72 h; series mostly up to 12.8 µM. In outline: as §1
A further experiment concerns N140. The experiment is described as above. The following applies: P. falciparum in erythrocytes, SYBR Green DNA, 72 h; series mostly up to 12.8 µM. In outline: as §1
In another experiment the test system is P93_24. The experiment is described as above. The following applies: P. falciparum in erythrocytes, SYBR Green DNA, 72 h; series mostly up to 12.8 µM. The method in brief:
as §1

The next experiment concerns 3D7. The description is as above. The settings on record: P. falciparum in erythrocytes, SYBR Green DNA, 72 h; series mostly up to 12.8 µM. In outline:
as §1

For the next experiment, the system named is ATS189. The description is as above. The settings on record: P. falciparum in erythrocytes, SYBR Green DNA, 72 h; series mostly up to 12.8 µM. In outline: as §1
The test system of the next experiment is ATS95. Described as above. The settings on record: P. falciparum in erythrocytes, SYBR Green DNA, 72 h; series mostly up to 12.8 µM. The method in brief: as §1
The test system of another experiment is CP217. The description is as above. The following applies: P. falciparum in erythrocytes, SYBR Green DNA, 72 h; series mostly up to 12.8 µM. In outline:
as §1

In the next experiment the test system is CP238. Described as above. The following applies: P. falciparum in erythrocytes, SYBR Green DNA, 72 h; series mostly up to 12.8 µM. The method in brief:
as §1

In another experiment the test system is CP265. Described as above. The settings on record: P. falciparum in erythrocytes, SYBR Green DNA, 72 h; series mostly up to 12.8 µM. The method in brief: as §1
The test system of another experiment is Dd2. The description is as above. The settings on record: P. falciparum in erythrocytes, SYBR Green DNA, 72 h; series mostly up to 12.8 µM. In outline:
as §1

A further experiment has as its system FAB9. Described as above. The settings on record: P. falciparum in erythrocytes, SYBR Green DNA, 72 h; series mostly up to 12.8 µM. The method in brief:
as §1

A further experiment has as its system PAD. The experiment is described as above. The settings on record: P. falciparum in erythrocytes, SYBR Green DNA, 72 h; series mostly up to 12.8 µM. In outline: as §1
Another experiment concerns PC15. The description is as above. The following applies: P. falciparum in erythrocytes, SYBR Green DNA, 72 h; series mostly up to 12.8 µM. The method in brief:
as §1

For a further experiment, the system named is PC49. Described as above. The settings on record: P. falciparum in erythrocytes, SYBR Green DNA, 72 h; series mostly up to 12.8 µM. The method in brief:
as §1

The test system of another experiment is TAB109. The description is as above. The settings on record: P. falciparum in erythrocytes, SYBR Green DNA, 72 h; series mostly up to 12.8 µM. In outline:
as §1

Results filed as inconclusive are left out. Activity calls are given as the source filed them. Unless noted, calls come from the whole dose curve; as a rule, active = well fitted inhibition curve with a large enough effect; inconclusive = small, poorly fitted or top-dose-only effect; inactive = flat fitted curve, though single readings scatter.

Regarding `CCC(=O)O[C@@]1(C(=O)SCF)[C@@H](C)C[C@H]2[C@@H]3C[C@@H](F)C4=CC(=O)C=C[C@@]4(C)[C@]3(F)[C@@H](O)C[C@]21C`, the Potency entry (in experiment [1]; in the experiment on CP192; in the experiment with CP247; with CP250; in the experiment on CP305; with CP325) was “inactive” each time. The Potency with N140 was 3.98 µM (active); in the experiment with P93_24, 3.55 µM (active).
Regarding `Cc1ccc(S(=O)(=O)NC(=O)NN2C[C@H]3CCC[C@@H]3C2)cc1`, the Potency entry (in [1]; with 3D7; in the experiment with ATS189; in the experiment on ATS95; in the experiment on CP192; in the experiment on CP217) was “inactive” throughout. Moreover, the Potency result in the experiment with CP238, with CP247, in the experiment on CP250, in the experiment with CP265, in the experiment on CP305 and in the experiment with CP325 was “inactive” throughout. The Potency result with Dd2, with FAB9, in the experiment on N140, in the experiment on P93_24, with PAD and with PC15 was “inactive” in each case. For the same compound, the Potency entry in the experiment on PC49 and in the experiment on TAB109 was “inactive” throughout.
Take `Clc1ccc([C@H](Cn2ccnc2)OCc2csc3c(Cl)cccc23)c(Cl)c1`: in experiment [1], the Potency entry was “inactive”. For the same compound, the Potency in the experiment with 3D7 is 3.55 µM (active); in the experiment with Dd2 it was 3.55 µM (active); in the experiment on N140, 3.98 µM (active); in the experiment with P93_24, 2 µM (active); in the experiment on PAD, 3.55 µM (active).
For `NC(=O)c1cc[n+](CC2=C(C(=O)[O-])N3C(=O)[C@@H](NC(=O)Cc4cccs4)[C@@H]3SC2)cc1`, the Potency entry (in [1]; in the experiment with 3D7; with ATS189; in the experiment with ATS95; in the experiment with CP192; in the experiment on CP217) was “inactive” throughout. For the same compound, the Potency result with CP238, in the experiment on CP247, in the experiment on CP250, in the experiment with CP265, with CP305 and in the experiment with CP325 was “inactive” each time. Also, the Potency result with Dd2, with FAB9, with N140, in the experiment on P93_24, in the experiment on PAD and in the experiment on PC15 was “inactive” throughout. The Potency result in the experiment with PC49 and with TAB109 was “inactive” throughout.
Consider `C[C@@]12CC[C@H]3[C@@H](CCC4=CC(=O)CC[C@]43C)[C@H]1CC[C@H]2C(=O)CO`, for which the Potency result (in [1]; with 3D7; with ATS189; with ATS95; with CP192; in the experiment on CP217) was “inactive” in each case. For the same compound, the Potency result in the experiment on CP238, with CP250, with CP265, with CP305, in the experiment on CP325 and in the experiment on Dd2 was “inactive” throughout. Further, the Potency entry with FAB9, in the experiment on N140, with P93_24, in the experiment with PC15, with PC49 and in the experiment on TAB109 was “inactive” in each case.
Take `CCCC[C@H](CC)CN1CN(C[C@@H](CC)CCCC)CC(C)(N)C1`: the Potency result (in [1]; in the experiment with 3D7; with ATS189; in the experiment on ATS95; in the experiment on CP192; with CP217) was “inactive” each time. The Potency entry in the experiment with CP238, in the experiment on CP247, with CP250, in the experiment with CP265, in the experiment on CP305 and in the experiment with CP325 was “inactive” in each case. The Potency result with Dd2, with FAB9, in the experiment with N140, in the experiment on P93_24, with PAD and with PC15 was “inactive” throughout. Also, the Potency result in the experiment with PC49 and in the experiment on TAB109 was “inactive” in each case.
As for `COc1c(O[C@H]2O[C@@H](CO)[C@@H](O)[C@@H](O)[C@@H]2O)cc2c(c1OC)-c1ccc(SC)c(=O)cc1[C@H](NC(C)=O)CC2`, the Potency result (in experiment [1]; with 3D7; in the experiment with ATS189; with ATS95; in the experiment on CP192; in the experiment with CP217) was “inactive” each time. Also, the Potency result in the experiment with CP238, in the experiment with CP247, in the experiment on CP250, in the experiment on CP265, in the experiment on CP305 and in the experiment with CP325 was “inactive” in each case. Also, the Potency entry in the experiment with Dd2, in the experiment with FAB9, in the experiment with N140, in the experiment with P93_24, with PAD and in the experiment with PC15 was “inactive” throughout. Further, the Potency entry in the experiment with PC49 and in the experiment with TAB109 was “inactive” throughout.
On to `NCc1ccccc1CC(=O)N[C@@H]1C(=O)N2C(C(=O)O)=C(CSc3nnnn3CC(=O)O)CS[C@@H]12`, for which the Potency entry (in experiment [1]; in the experiment on 3D7; with ATS189; in the experiment on ATS95; in the experiment on CP192; in the experiment on CP217) was “inactive” in each case. Also, the Potency result in the experiment with CP238, in the experiment on CP247, with CP250, with CP265, with CP305 and in the experiment with CP325 was “inactive” each time. Besides, the Potency entry in the experiment on Dd2, in the experiment with FAB9, in the experiment with N140, with P93_24, with PAD and in the experiment on PC15 was “inactive” each time. In addition, the Potency entry with PC49 and in the experiment on TAB109 was “inactive” in each case.
In the case of `C=CC1=C(C(=O)O)N2C(=O)[C@@H](NC(=O)/C(=N\OCC(=O)O)c3csc(N)n3)[C@@H]2SC1`, the Potency entry (in [1]; in the experiment on 3D7; in the experiment with ATS189; with ATS95; in the experiment with CP192; in the experiment with CP217) was “inactive” throughout. Also, the Potency result in the experiment on CP238, in the experiment with CP247, in the experiment with CP250, with CP265, in the experiment on CP305 and in the experiment with CP325 was “inactive” in each case. The Potency result in the experiment on Dd2, with FAB9, in the experiment on N140, with P93_24, with PAD and with PC15 was “inactive” throughout. The Potency result with PC49 and in the experiment on TAB109 was “inactive” in each case.
Take `C[C@H](N[C@@H](C)COc1ccccc1)[C@H](O)c1ccc(O)cc1`: the Potency entry (in experiment [1]; in the experiment on 3D7; in the experiment with ATS189; in the experiment on ATS95; in the experiment on CP192; with CP217) was “inactive” throughout. The Potency result in the experiment with CP238, in the experiment on CP247, with CP250, with CP265, with CP305 and with CP325 was “inactive” in each case. In addition, the Potency result in the experiment on FAB9, in the experiment on N140, in the experiment on P93_24, in the experiment with PAD, in the experiment with PC15 and with PC49 was “inactive” in each case. For the same compound, the Potency entry in the experiment with TAB109 is “inactive”.
In the case of `CC(C)NC[C@H]1CCc2cc(CO)c([N+](=O)[O-])cc2N1`, the Potency result in the experiment on 3D7, with ATS189, in the experiment with ATS95, with CP192, in the experiment on CP217 and with CP238 was “inactive” each time. Also, the Potency result in the experiment on CP247, with CP250, in the experiment on CP265, in the experiment on CP305, in the experiment with CP325 and in the experiment with Dd2 was “inactive” throughout. Also, the Potency result with FAB9, in the experiment with N140, in the experiment on P93_24, in the experiment on PAD, with PC15 and with PC49 was “inactive” throughout. Further, the Potency entry with TAB109 is “inactive”.
For the compound `CCOC(=O)O[C@]1(C(=O)COC(=O)CC)CC[C@@H]2[C@@H]3CCC4=CC(=O)C=C[C@@]4(C)[C@H]3[C@H](O)C[C@]21C`, the Potency entry (in experiment [1]; with 3D7; with ATS189; in the experiment with ATS95; in the experiment with CP192; in the experiment with CP217) was “inactive” each time. For the same compound, the Potency entry in the experiment with CP238, in the experiment on CP247, in the experiment with CP250, in the experiment on CP265, with CP305 and in the experiment with CP325 was “inactive” in each case. The Potency entry in the experiment on Dd2, with FAB9, with N140, with P93_24, in the experiment with PAD and with PC15 was “inactive” each time. Also, the Potency result in the experiment with PC49 and in the experiment with TAB109 was “inactive” throughout.
As for `OCCN1CCN(CCC=C2c3ccccc3Sc3ccc(Cl)cc32)CC1`, the Potency result (in [1]; in the experiment with CP238; in the experiment on CP305; with FAB9) was “inactive” in each case. Also, the Potency in the experiment on Dd2 was 3.98 µM (active).
